{"source": "PubChem BioAssay AID1626", "about": "(SRMLSC, 2009)", "note": "About 2,000 (0.91%) of roughly 220,000 compounds were called active. About 2% were inconclusive and are not listed. The list is a sample of the results. Entries with a potency or affinity are not part of this list. Unmarked numbers belong to inactive results. No stated cut-off is given here; in the data, inconclusive means inhibition above about 80% without an active follow-up result; inactive means below that; test concentration not stated here."}
{"test": "M. tuberculosis H37Rv growth inhibitors, H37Rv strain (AID 1626);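 further: bacteria incubated seven days before Alamar blue readout; 0% = bacteria only wells and 100% = bacteria with antibiotic wells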", "conditions": "active compounds read high, concentration not given here", "units": {"inhibition": "%"}}
{"compound": "COc1ccc(OC(=O)c2c(C)nn(-c3ccccc3)c2C)cc1", "inhibition": -12.3}
{"compound": "Cc1c(C(=O)Oc2cccc3ccccc23)cnn1-c1ccccc1", "inhibition": 27.3}
{"compound": "NC(=O)CSc1nnnn1-c1ccc(OC(F)(F)F)cc1", "inhibition": -7.21}
{"compound": "CCC1=CCN(CCc2c(C)[nH]c3ccccc23)CC1", "inhibition": -0.79}
{"compound": "NNC(=S)Nc1c(Br)cc(F)cc1Br", "inhibition": -5.67}
{"compound": "CCC1(C)N=C(c2ccc3c(c2)OCO3)CC(c2ccccc2O)N1", "note": "(stereo not drawn)", "inhibition": 14.6}
{"compound": "COc1cccc(C2=NC(C)(C)NC(c3ccccc3O)C2)c1", "note": "(stereo not drawn)", "inhibition": 4.8}
{"compound": "Clc1ccc2nc(-c3ccc4c(c3)OCO4)cn2c1", "inhibition": 4.92}
{"compound": "CCOc1ccccc1C1N=C(c2ccc(OC)cc2)CC(c2ccccc2O)N1", "note": "(stereo not drawn)", "inhibition": 7.98}
{"compound": "CN1CCC(N(C)CC(=O)Nc2ccccc2N2CCOCC2)CC1", "inhibition": 13.7}
{"compound": "O=C(NCCCO)NC(=S)c1cccc2ccccc12", "inhibition": -0.39}
{"compound": "CCc1ccc(Nc2nnc(SCC(=O)NC(=O)c3cccn3C)s2)cc1", "inhibition": 2.04}
{"compound": "CCc1ccccc1NC(=O)CN(C)C(=O)CSc1nnc(Nc2cccc(C)c2)s1", "inhibition": 6.25}
{"compound": "Cc1cc(NC(=O)CSc2nnc(Nc3ccccc3C)s2)no1", "inhibition": -2.04}
{"compound": "Cc1cccc(Nc2nnc(SCC(=O)Nc3ccc(C(=O)O)cc3)s2)c1", "inhibition": 13.8}
{"compound": "CCc1ccc(Nc2nnc(SCC(=O)Nc3ccc(C(=O)O)cc3)s2)cc1", "inhibition": -5.8}
{"compound": "Cc1ccc(C)c(SCC(=O)Nc2cccnc2Cl)c1", "inhibition": 18.9}
{"compound": "CCOC(=O)c1cc2c(ccn2-c2ccc(F)cc2)n1CC(=O)N1CCN(C(=O)c2ccco2)CC1", "inhibition": -1.91}
{"compound": "Clc1ccccc1CNC1CN2CCC1CC2", "note": "(stereo not drawn)", "inhibition": 5.7}
{"compound": "CCNc1ncnc2c1cnn2C", "inhibition": -10.7}
{"compound": "Cc1ccc(SCc2[nH]nc3c2C2(C(=O)Nc4ccc([N+](=O)[O-])cc42)C(C#N)=C(N)O3)cc1", "note": "(stereo not drawn)", "inhibition": -2.15}
{"compound": "COc1ccc(CNc2nc3ccccc3n2CCN2CCCCC2)cc1", "inhibition": -0.5}
{"compound": "CCN(CC)c1ccc(CNc2nc3ccccc3n2CCN2CCOCC2)cc1", "inhibition": 6.6}
{"compound": "Cc1ccc(S(=O)(=O)NCc2ccc(C(=O)N(C)CCC#N)cc2)cc1", "inhibition": 4.15}
{"compound": "Cc1ccc(NC(=O)c2cnccn2)cc1", "inhibition": 3.69}
{"compound": "O=C(CCNc1cccc(C(F)(F)F)c1)c1ccco1", "inhibition": 53.5}
{"compound": "O=C(Nc1ccc(Cl)c(C(F)(F)F)c1)c1ccco1", "inhibition": 10.7}
{"compound": "O=C(COC(=O)CCS(=O)(=O)c1ccc(Cl)cc1)NC1CCCCC1", "inhibition": 0.69}
{"compound": "Cc1cc(NC(=O)CSc2nnc(-c3ccc(O)cc3)o2)no1", "inhibition": -6.89}
{"compound": "Cc1cc(NC(=O)CSc2nnc(-c3ccco3)o2)no1", "inhibition": -3.8}
{"compound": "Cc1ccc(-c2nnc(SCCC(=O)N3CCOCC3)o2)cc1", "inhibition": 77.5}
{"compound": "Cc1cc(NC(=O)CSc2nnc(COc3ccccc3)o2)no1", "inhibition": 3.02}
{"compound": "O=C(CCSc1nnc(-c2ccc(O)cc2)o1)N1CCOCC1", "inhibition": -1.1}
{"compound": "Cc1cc(NC(=O)CSc2nnc(Cc3ccccc3)o2)no1", "inhibition": -8.58}
{"compound": "COc1cccc(-c2nnc(SCC(=O)Nc3cc(C)on3)n2C)c1", "inhibition": -2.38}
{"compound": "CCOc1ccc(-c2nnc3ccc(SCC(=O)Nc4cc(C)on4)nn23)cc1", "inhibition": 4.14}
{"compound": "COc1cc(OC)c(Nc2cc(C)nc3nc(C)nn23)cc1Cl", "inhibition": 10.9}
{"compound": "COc1ccccc1N1CCN(C(c2ccc(Cl)cc2)c2nnnn2C(C)(C)C)CC1", "note": "(stereo not drawn)", "inhibition": 3.99}
{"compound": "COc1ccc(-n2c(O)c(C=Nc3c(C)n(C)n(-c4ccccc4)c3=O)c(=O)[nH]c2=O)cc1", "inhibition": 6.56}
{"compound": "CN(c1ccc(C(=O)N2CCN(Cc3ccc4c(c3)OCO4)CC2)cc1)S(=O)(=O)c1ccccc1", "inhibition": 7.14}
{"compound": "O=C(Nc1cccc(NC(=S)NC(=O)c2cccs2)c1)c1ccccc1", "inhibition": -2.28}
{"compound": "CSc1cccc(NC(=S)N(CCC(C)C)C2CCN(C(C)=O)CC2)c1", "inhibition": -6.61}
{"compound": "CC(N)C(=O)c1ccco1", "note": "(stereo not drawn)", "inhibition": -3.4}
{"compound": "COc1ccccc1NC(=S)NNC(=O)c1cc(C)nn1C", "inhibition": -9.1}
{"compound": "Cc1cc(NC(=O)CSc2nnc(-c3ccoc3C)o2)no1", "inhibition": 4.02}
{"compound": "COc1ccccc1-c1nnc(SCC(=O)Nc2c(Cl)cccc2Cl)o1", "inhibition": -3.32}
{"compound": "Cc1cc(NC(=O)CSc2ccc3c(c2)OCCO3)no1", "inhibition": -5.76}
{"compound": "O=C(CSc1nnc(-c2ccc(O)cc2)o1)Nc1ccc2c(c1)OCCO2", "inhibition": -0.38}
{"compound": "Cc1ccc(NCc2nnc(SCC(=O)Nc3cc(C)on3)n2C)cc1", "inhibition": -5.91}
{"compound": "COc1ccc(-c2nnc(SCC(=O)Nc3cc(F)ccc3C)o2)cc1", "inhibition": -6.49}
{"compound": "COc1ccc(-c2nnc(SCC(=O)Nc3nncs3)o2)cc1", "inhibition": 1.2}
{"compound": "COc1ccccc1-n1c(CNc2ccc(F)cc2)nnc1SCC(=O)Nc1cc(C)on1", "inhibition": -4.09}
{"compound": "Cc1cccc(NN=C2c3ccccc3-c3ccccc32)c1", "inhibition": 1.34}
{"compound": "Cc1cc(C)nc(SCc2nnc(SCC(=O)Nc3ccc(C)c(C)c3)o2)n1", "inhibition": 0.69}
{"compound": "Cc1ccc(-c2nn3c(C)nnc3s2)cc1NC(=O)c1ccc(-c2ccc(Cl)cc2Cl)o1", "inhibition": -7.97}
{"compound": "Cc1ccccc1CSCC(=O)NC1CCCC1", "inhibition": 3.78}
{"compound": "Cc1ccccc1NC(=S)N(C)Cc1cn(C)c2ccccc12", "inhibition": 2.82}
{"compound": "COc1ccc(CCNC(=O)CSc2nnc(-c3ccc(F)cc3)o2)cc1OC", "inhibition": -1.7}
{"compound": "O=C(CSc1nnc(-c2ccc(F)cc2)o1)NC1CCCCC1", "inhibition": -0.23}
{"compound": "O=C(O)CCc1nn2c3ccccc3n(CCO)c2nc1=O", "inhibition": 2.12}
{"compound": "Cc1ccc(-c2csc3nc[nH]c(=O)c23)cc1", "inhibition": -5.48}
{"compound": "S=c1[nH]cnc2scc(-c3ccc(Cl)cc3)c12", "inhibition": 76.4}
{"compound": "Cn1c(C(C#N)C(=O)c2sc3ccccc3c2Cl)nc2ccccc21", "note": "(stereo not drawn)", "inhibition": 94.3}
{"compound": "O=C(Nc1nc2ccccc2n1Cc1ccc(Cl)cc1)c1ccco1", "inhibition": 16.1}
{"compound": "O=C(Nc1nc2ccccc2n1CCN1CCCCC1)c1ccco1", "inhibition": 6.64}
{"compound": "Cc1ccc(Cn2c(NS(=O)(=O)c3ccccc3)nc3ccccc32)cc1", "inhibition": 84.8}
{"compound": "CCCn1c(NCc2ccco2)nc2ccccc21", "inhibition": -3.29}
{"compound": "Cn1c(C(C#N)C(=O)Cc2cccc3ccccc23)nc2ccccc21", "note": "(stereo not drawn)", "inhibition": -15.5}
{"compound": "COc1ccc(/C=C/C(=O)Nc2nc(N)n(-c3ccccc3)n2)cc1", "inhibition": 6.8}
{"compound": "Nc1nc(NC(=O)/C=C/c2ccccc2)nn1-c1ccccc1", "inhibition": -0.46}
{"compound": "CC(O)C1C(=O)OC2(C)CC(C)(C)NC(=S)N12", "note": "(stereo not drawn)", "inhibition": -6.84}
{"compound": "CCOC(=O)c1c(NC(=O)CC)sc(C(C)=O)c1C", "inhibition": 2.45}
{"compound": "O=C(NN=C1CCCCCC1)c1c[nH]c2ccccc12", "inhibition": -1.9}
{"compound": "Cn1c2c(c(=O)n(C)c1=O)CN(CCc1ccccc1)CN2", "inhibition": -1.68}
{"compound": "Cc1cc(C)nc(Nc2nc(=O)c3ccccc3s2)n1", "inhibition": -3.37}
{"compound": "NC(=O)[C@@H]1CCOc2c(I)cc([N+](=O)[O-])cc2C(=O)N[C@@H](CO)C(=O)NCC(=O)N1", "inhibition": -8.7}
{"compound": "CC(=O)N1NC(=Nc2ccccc2)SC1(C)C", "inhibition": -6.07}
{"compound": "O=C(CN1CCCC1)NCC12CC3CC(CC(C3)C1)C2", "inhibition": -7.14}
{"compound": "COCCNC(=O)C(c1ccc(Cl)cc1)N(CCOC)C(=O)CCC(=O)Nc1nccs1", "note": "(stereo not drawn)", "inhibition": -6.72}
{"compound": "Cc1cc(C)cc(N(C(=O)CCC(=O)Nc2ccccn2)C(C(=O)NC(C)C)c2ccc(O)cc2)c1", "note": "(stereo not drawn)", "inhibition": 4.72}
{"compound": "Nc1nc(SCc2ccc(Cl)cc2Cl)ns1", "inhibition": 28.5}
{"compound": "Nc1nc(NC(=O)c2ccco2)nn1-c1ccccc1", "inhibition": -7.46}
{"compound": "Nc1nc(NC(=O)c2ccccc2)nn1-c1ccccc1", "inhibition": -1.03}
{"compound": "COc1ccc(/C=N/NC(=O)c2ccn[nH]2)cc1Cn1nc(C)c([N+](=O)[O-])c1C", "inhibition": 1.53}
{"compound": "O=C(Cc1ccccc1[N+](=O)[O-])N1CCc2ccccc2C1", "inhibition": -4.17}
{"compound": "CC(OC(=O)CCCOc1ccccc1)C(=O)NC(N)=O", "note": "(stereo not drawn)", "inhibition": -2.98}
{"compound": "COCC(C)N=C1NN=C(c2cc(C)n(Cc3ccccc3Cl)c2C)CS1", "note": "(stereo not drawn)", "inhibition": 5.76}
{"compound": "COCCCN=C1NN=C(c2cc(C)n(-c3ccccc3)c2C)CS1", "inhibition": -2.89}
{"compound": "Cc1cc(C2=NNC(=NC3CC3)SC2)c(C)n1-c1ccccc1F", "inhibition": -4.49}
{"compound": "COCCCN=C1NN=C(c2cc(C)n(Cc3ccco3)c2C)CS1", "inhibition": -3.28}
{"compound": "O=C(OCC(=O)N1c2ccccc2Sc2ccccc21)C1CC(=O)N(Cc2ccco2)C1", "note": "(stereo not drawn)", "inhibition": 3.33}
{"compound": "Brc1ccc(-c2c[n+]3c(n2-c2ccccc2)SCC3)cc1", "inhibition": 1.71}
{"compound": "CCOc1ccccc1CNC(=O)CCN1C(=O)COc2ccccc21", "inhibition": 4.08}
{"compound": "CCOC(=O)C1=C(c2ccccc2)NC(=O)NC1c1ccc(OC)c(OC)c1", "note": "(stereo not drawn)", "inhibition": -0.28}
{"compound": "CCOC(=O)C1=C(c2ccccc2)NC(=O)NC1c1ccc(OCC#N)c(OC)c1", "note": "(stereo not drawn)", "inhibition": 2.6}
{"compound": "N#Cc1nc(-c2ccccc2F)oc1NC1CCCCC1", "inhibition": 3.24}
{"compound": "CN(CC(=O)Nc1ccc(Cl)c(Cl)c1)C(=O)/C=C/c1ccc(F)cc1", "inhibition": -5.59}
{"compound": "CN(CC(=O)Nc1ccc(C#N)cc1)Cc1ccc(Cl)c(Cl)c1", "inhibition": 11.2}
